High-throughput results: PubChem, The Scripps Research Institute Molecular Screening Center
Shown are actives, neighbours in structure and some others; about 2.3% of the full set was active somewhere.
UHRF1 MBD2 ctr = human UHRF1 methylated DNA binding inhibitors; Q96T88; UHRF1 binding to methylated oligo, TR-FRET; inhibition, % at 4.4 µM; 0.75% of 370,000 active; AID 687016; in the data active = inhibition above about 21%;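 note: UHRF1 SRA domain binding a hemimethylated CpG hairpin DNA probe; 0% = median of test compound wells and 100% = reference inhibitor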
Target sequence (Q96T88 whole entry, looked up, the tested form may be a part): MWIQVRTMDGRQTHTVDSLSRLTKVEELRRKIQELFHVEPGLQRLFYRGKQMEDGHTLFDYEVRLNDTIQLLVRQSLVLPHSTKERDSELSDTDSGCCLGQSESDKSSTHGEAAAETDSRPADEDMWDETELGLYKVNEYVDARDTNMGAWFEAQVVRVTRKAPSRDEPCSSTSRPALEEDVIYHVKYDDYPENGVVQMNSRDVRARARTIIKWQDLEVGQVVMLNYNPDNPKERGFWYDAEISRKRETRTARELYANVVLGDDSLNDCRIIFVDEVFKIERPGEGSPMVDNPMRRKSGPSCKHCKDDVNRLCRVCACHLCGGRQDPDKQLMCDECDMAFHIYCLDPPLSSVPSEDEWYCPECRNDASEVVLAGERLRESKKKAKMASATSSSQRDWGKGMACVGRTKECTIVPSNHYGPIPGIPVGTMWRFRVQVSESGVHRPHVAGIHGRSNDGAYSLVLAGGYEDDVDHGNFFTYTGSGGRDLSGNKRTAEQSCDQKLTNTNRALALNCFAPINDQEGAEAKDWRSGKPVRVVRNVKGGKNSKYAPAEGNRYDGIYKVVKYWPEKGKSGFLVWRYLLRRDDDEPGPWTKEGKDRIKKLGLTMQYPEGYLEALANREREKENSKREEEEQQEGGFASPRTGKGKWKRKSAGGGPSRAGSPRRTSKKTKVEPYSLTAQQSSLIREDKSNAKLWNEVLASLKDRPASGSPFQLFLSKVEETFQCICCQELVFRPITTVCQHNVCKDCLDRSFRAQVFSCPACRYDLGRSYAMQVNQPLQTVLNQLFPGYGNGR
LEDGF integ inh = blocks HIV-1 LEDGF/p75-dependent DNA integration; TR-FRET IN-LEDGF/p75 DNA integration, Eu/Cy5; inhibition, % at 3.7 µM; 0.64% of 370,000 active;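 active = inhibition above the screen-wide mean plus 3 SD, cut at about 13% in these data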;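 note: signal is the Cy5 over europium emission ratio at 671 and 618 nm; 0% = plate median of compound wells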
MBD2 inh = inhibitors of human MBD2 binding to methylated oligonucleotide. TR-FRET. Q9UBB5. 0.31% of 370,000 active. inhibition, % at 4.4 µM; in the data active = inhibition above about 13%
PLC-beta3 inh = inhibitors of human phospholipase C beta3; Q01970; inhibition, % at 12.2 µM; AID 720704; Purified PLC-beta3, fluorogenic substrate, fluorescence; 0.18% of 370,000 active; in the data active = inhibition above about 11%;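 note: 0% = median of compound wells on plate and 100% = full blocker control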
PLCg1 inh = blocks human PLC-gamma1 enzyme activity | purified PLC-gamma1, fluorogenic substrate, fluorescence | inhibition, % at 12.2 µM | 0.84% of 370,000 active
UHRF1 ctr MBD2 = counter-screen for MBD2 inhibitors: human UHRF1 methylated DNA binding inhibitors; shares compounds with MBD2 inh; UHRF1 binding to methylated oligonucleotide, TR-FRET; inhibition, % at 4.4 µM; 25% of 1,000 active; AID 720530; in the data active = inhibition above about 21%;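 note: UHRF1 SRA domain binding a labeled hemimethylated CpG hairpin DNA; 0% = vehicle only and 100% = reference inhibitor with vehicle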
MBD2 DBD conf = MBD2-DBD methyl-DNA binding inhibition, TR-FRET confirmation. shares compounds with MBD2 inh. TR-FRET MBD2-DBD binding to methylated oligonucleotide. inhibition, % at 4.4 µM. 26% of 1,000 active; in the data active = inhibition above about 14%
PLCgamma1 ctr = inhibits human PLC-gamma1 in PLC-beta3 counter-screen; shares compounds with PLCg1 inh; 3.1% of 3,300 active; AID 743258; inhibition, % at 12.3 µM; purified PLC-gamma1, fluorogenic substrate, fluorescence
PLCb3 confirm = confirmation of human PLC-beta3 inhibitors | purified PLC-beta3, fluorogenic substrate fluorescence | shares compounds with PLCg1 inh | 1% of 3,300 active | inhibition, % at 12.3 µM | AID 743261; in the data active = inhibition above about 11%
IN multimer up = activates HIV-1 integrase multimerization in LEDGF counter-screen; shares compounds with LEDGF integ inh; TR-FRET HIV-1 integrase multimerization, biochemical; activation, % at 7.7 µM; 17% of 2,000 active; AID 1053131; in the data active = activation above about 8.9%
TRFRET interf = TR-FRET optical interference, LEDGF/p75 integration counter-screen; shares compounds with LEDGF integ inh; TR-FRET optical interference counterscreen, HIV-1 IN multimerization; inhibition, % at 7.7 µM; 2,000 tested, under 10 active;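 active = inhibition above the mean over all tested compounds plus 3 SD, which no compound reached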;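 note: 0% = integrase with antibodies and DMSO and 100% = antibodies without integrase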
IN-LEDGF confirm = confirmation of HIV-1 LEDGF/p75-dependent integration inhibitors | 36% of 2,000 active | inhibition, % at 3.7 µM | AID 1053136 | shares compounds with LEDGF integ inh | TR-FRET LEDGF/p75-dependent HIV-1 integration, biochemical; in the data active = inhibition above about 14%
Starred values were filed as active, the others as inactive; / = no result shown. Cut-off read from the data, not from the text of the source, unless noted: active = inhibition above about 9.5%; inactive = the rest.

SMILES	UHRF1 MBD2 ctr	LEDGF integ inh	MBD2 inh	PLC-beta3 inh	PLCg1 inh	PLCgamma1 ctr	PLCb3 confirm	others
O=C(C1CCCO1)N1CCN(C2=Nc3ccccc3Sc3ccccc32)CC1 (configuration not stated)	1	4	3	6	7	/	/
CN(C)C(CNC(=O)c1c(F)cccc1Cl)c1ccco1 (configuration not stated)	0	3	0	-5	11*	-6	-2
Clc1ccccc1OCCCn1ccnc1	-1	1	3	-3	0	/	/
CCOC(=O)CSc1nc2ccccc2c(=O)n1CC1CCC(C(=O)NCc2ccco2)CC1 (configuration not stated)	10	-4	0	4	10.0*	-2	-4
CC(=O)c1c(C)[nH]c(C(=O)Nc2ccccc2C)c1C	0	-1	3	-2	2	/	/
C#CCNC(=O)C[C@H]1C[C@@]2(C(=O)OC)C(=C[C@H](COCc3ccccc3)O[C@@H]2C)N(Cc2ccc(Cl)cc2Cl)C1=O	0	-4	0	-1	1	/	/
Cc1ccccc1C(=O)N1CCC(C(=O)NC2CCCCCC2)CC1	4	-5	4	-9	-2	/	/
COc1ccc(C(C)c2cn(C)c3ccccc23)cc1 (configuration not stated)	1	-2	-4	-8	-4	/	/
C=CCSC1=N/C(=C\c2cc(OCC)c(OC(C)=O)c([N+](=O)[O-])c2)C(=O)S1	19	32*	-2	5	12*	2	-1	IN multimer up=1;TRFRET interf=-3;IN-LEDGF confirm=3
Cc1ccc(C(C(=O)NC2CCCCC2)N(CC2CCCO2)C(=O)CNC(=O)c2ccco2)cc1 (configuration not stated)	1	0	-2	4	10.0*	-4	-4
CCCOC(=O)c1ccc(OCC(O)CN2CCN(C(=O)c3ccccc3)CC2)cc1 (configuration not stated)	0	1	-2	4	3	/	/
O=C(O)c1cccc(-n2cccc2/C=C\[N+](=O)[O-])c1	58*	32*	17*	-55	-22	/	/	UHRF1 ctr MBD2=26*;MBD2 DBD conf=3;IN multimer up=3;TRFRET interf=-15;IN-LEDGF confirm=6
CC(=O)CC[C@H]1CC[C@]2(CCCN(S(=O)(=O)c3ccccc3)C2)O1	2	1	-3	0	-2	/	/
O=c1c2ccccc2ncn1Cc1ccccc1	-2	0	-3	-4	-1	/	/
CC(OC(=O)c1ccc2c(c1)OCO2)C(=O)NC1CCCCC1 (configuration not stated)	2	5	-5	2	11*	-7	-2
CCOc1ccc(C(=O)NC(=S)Nc2ccccc2N2CCOCC2)cc1Br	5	-6	6	1	9.9*	2	3
Nc1ccc(N2CCCCC2)cc1N1CCCCC1	-1	2	-5	-9	-12	/	/
Cc1ccc2nc(SC(C(=O)Nc3ccc(F)cc3)c3ccccc3)[nH]c2c1 (configuration not stated)	1	4	3	6	13*	-2	-8
O=C1OCC2=C1C(c1ccccc1)CC(=O)N2c1ccc(F)cc1 (configuration not stated)	6	10	5	2	11*	0	2
Cc1cccc(NC(=S)N2CCN(c3ccccn3)CC2)c1	1	-1	-3	4	4	/	/
O=C(O)CN1C(=O)C2C3CCC(C3)C2C1=O (configuration not stated)	2	5	-1	8	14*	-5	-2
COc1ccccc1NC(=O)COc1ccc(C(=O)OCC(=O)NC(C)(C)C)cc1OC	3	2	2	1	13*	-4	-3
CC(OC(=O)c1ccc2c(c1)OCO2)C(=O)NC1CCCCC1C (configuration not stated)	1	3	1	3	0	/	/
C[C@H](CO)N1C[C@H](C)[C@@H](CN(C)S(=O)(=O)c2ccc3c(c2)OCCCO3)OCc2cn(nn2)CCCC1=O	0	4	4	4	9.5*	-3	-2
OCc1nc2ccccc2n1Cc1ccc(Cl)cc1	5	4	-2	1	10*	-10	-5
SMILES	UHRF1 MBD2 ctr	LEDGF integ inh	MBD2 inh	PLC-beta3 inh	PLCg1 inh	PLCgamma1 ctr	PLCb3 confirm	others
COC(=O)COc1ccc(S(=O)(=O)NCc2ccco2)cc1Cl	3	5	-7	10	11*	-3	-6
O=C(NC1CCCCCCC1)c1ccco1	10	6	-2	8	11*	-1	1
CCOC(=O)C1(Cc2ccccc2)CCN(Cc2ccc(C)cc2)CC1	-1	2	-5	4	3	/	/
Nc1nonc1-c1nc2ccccc2n1Cc1ccc(Cl)cc1	5	-2	0	-6	11*	-8	-6
O=C(NC1CCN(C(=O)NC2CCCCC2)CC1)c1ccco1	4	4	1	5	6	/	/
CCOC(=O)C1CCN(CC(O)COc2ccc(C(C)(C)CC)cc2)CC1 (configuration not stated)	1	3	-5	8	12*	-3	-2
COC(=O)c1ccc2c(c1)NC(=O)CS2	6	2	-2	1	4	/	/
Cc1cccc(OCC(=O)OCC(=O)N2CCCc3ccccc32)c1C	0	3	-1	-4	11*	0	3
CC(=O)Nc1cccc(C(=O)OC(C)C(=O)NCc2ccc3c(c2)OCO3)c1 (configuration not stated)	1	-4	11	-8	9.9*	4	6
O=C(CCNS(=O)(=O)c1ccccc1)NCCCSc1ccccc1	3	-6	11	-9	7	/	/
CCOc1ccc(CCNC(=O)c2cc(-c3ccccc3)c(N3CCOCC3)s2)cc1OC	1	-2	2	-9	-6	/	/
Oc1ccc(N=Nc2ccccc2-c2nn[nH]n2)c(O)c1	-4	19*	-5	3	12*	7	3	IN multimer up=18*;TRFRET interf=-64;IN-LEDGF confirm=9
CCCCNC(=O)COC(=O)CCC(=O)c1ccc(F)cc1	0	-2	-1	4	6	/	/
Cc1ccc(N(CC(=O)NCc2cccnc2)S(C)(=O)=O)cc1C	6	-1	5	5	12*	-3	1
